Test results from PubChem BioAssay AID1159580 (chemical genetic matrix, 2015).
“And” between values parts separate entries of the source, which are not always exact repeats. Equal values may be shown once. The campaign covered roughly 5,500 compounds. About 2,000 (36%) were called active. About 18% were inconclusive and are not listed. Rule as the data show it: active = normalized growth mostly below about 0.91 (no sharp cut-off); inconclusive = no clear call, values can overlap the other calls; inactive = mostly above about 0.92. The list shows a part of the results.

Assay: chemical genetic growth profiling, strain panel (AID 1159580);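 also: tested at 20 µM; growth read once vehicle control cultures reached saturation at 30 °C; 1 = growth at the plate median or of vehicle wells; lower values mean less growth of the strain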
Conditions: growth OD

Measured: normalized growth

O=C(O)c1cccnc1C(=O)O
inactive: S. cerevisiae deletion strains, locus YJR066W, strain TOR1, hits give low values 0.979 | S. cerevisiae deletion strains, locus YJR075W, strain HOC1, hits give low values 1.08 | S. cerevisiae deletion strains, locus YKL009W, strain mrt4, hits give low values 1.03 | S. cerevisiae deletion strains, locus YKL068W, hits give low values 0.982 | S. cerevisiae deletion strains, locus YKL085W, strain MDH1 (second series), hits give low values 0.982 | S. cerevisiae deletion strains, locus YKL085W, strain MDH1, hits give low values 0.982 | S. cerevisiae deletion strains, locus YKL160W, strain elf1, hits give low values 0.999 | S. cerevisiae deletion strains, locus YKL190W, strain CNB1, hits give low values 1.01 | S. cerevisiae deletion strains, locus YKR001C, strain vps1, hits give low values 0.986 | S. cerevisiae deletion strains, locus YKR026C, strain gcn3, hits give low values 0.981 | S. cerevisiae deletion strains, locus YKR091W, strain srl3, hits give low values 0.999 | S. cerevisiae deletion strains, locus YLL001W, strain dnm1, hits give low values 1.04 | S. cerevisiae deletion strains, locus YLL026W, hits give low values 1.01 | S. cerevisiae deletion strains, locus YLL041C, strain sdh2, hits give low values 1 | S. cerevisiae deletion strains, locus YLR027C, strain aat2, hits give low values 1.01 | S. cerevisiae deletion strains, locus YLR039C, strain RIC1, hits give low values 1.08 | S. cerevisiae deletion strains, locus YLR058C, strain SHM2, hits give low values 1.02 | S. cerevisiae deletion strains, locus YLR102C, strain apc9, hits give low values 0.985 | S. cerevisiae deletion strains, locus YLR113W, strain HOG1, hits give low values 0.996 | S. cerevisiae deletion strains, locus YLR221C, strain rsa3, hits give low values 1.04 | S. cerevisiae deletion strains, locus YLR258W, strain gsy2, hits give low values 1.01 | S. cerevisiae deletion strains, locus YLR262C, strain YPT6 (second series), hits give low values 1.01 | S. cerevisiae deletion strains, locus YLR262C, strain YPT6, hits give low values 1.09 | S. cerevisiae deletion strains, locus YLR268W, strain sec22, hits give low values 1.01 | S. cerevisiae deletion strains, locus YLR320W, strain mms22, hits give low values 1.04 | S. cerevisiae deletion strains, locus YLR330W, strain CHS5, hits give low values 1.01 | S. cerevisiae deletion strains, locus YLR342W, strain FKS1 (second series), hits give low values 1.01 | S. cerevisiae deletion strains, locus YLR342W, strain FKS1, hits give low values 1.01 | S. cerevisiae deletion strains, locus YLR357W, strain rsc2, hits give low values 0.987 | S. cerevisiae deletion strains, locus YLR370C, strain arc18, hits give low values 0.984 | S. cerevisiae deletion strains, locus YLR371W, strain rom2, hits give low values 0.986 | S. cerevisiae deletion strains, locus YLR384C, strain iki3, hits give low values 1.01 | S. cerevisiae deletion strains, locus YLR418C, strain cdc73, hits give low values 1.04 | S. cerevisiae deletion strains, locus YML016C, strain PPZ1, hits give low values 1.01 | S. cerevisiae deletion strains, locus YML032C, strain rad52, hits give low values 1.01 | S. cerevisiae deletion strains, locus YML120C, strain ndi1, hits give low values 1 | S. cerevisiae deletion strains, locus YML124C, strain tub3, hits give low values 0.989 | S. cerevisiae deletion strains, locus YMR058W, strain fet3, hits give low values 1 | S. cerevisiae deletion strains, locus YMR078C, strain ctf18, hits give low values 0.99 | S. cerevisiae deletion strains, locus YMR125W, strain sto1, hits give low values 1 | S. cerevisiae deletion strains, locus YMR129W, hits give low values 0.987 | S. cerevisiae deletion strains, locus YMR205C, strain PFK2, hits give low values 0.988 | S. cerevisiae deletion strains, locus YMR223W, strain ubp8, hits give low values 1.01 | S. cerevisiae deletion strains, locus YMR231W, strain pep5, hits give low values 0.996 | S. cerevisiae deletion strains, locus YMR307W, strain GAS1, hits give low values 1.02 and 0.993 | S. cerevisiae deletion strains, locus YNL067W, strain RPL9B, hits give low values 1.06 | S. cerevisiae deletion strains, locus YNL071W, strain lat1, hits give low values 0.998 | S. cerevisiae deletion strains, locus YNL128W, strain TEP1, hits give low values 1.03 and 1.01 | S. cerevisiae deletion strains, locus YNL175C, strain NOP13, hits give low values 1.02 | S. cerevisiae deletion strains, locus YNL183C, strain NPR1, hits give low values 0.934 | S. cerevisiae deletion strains, locus YNL197C, strain WHI3, hits give low values 1.01 | S. cerevisiae deletion strains, locus YNL209W, strain ssb2, hits give low values 0.994 | S. cerevisiae deletion strains, locus YNL224C, strain SQS1, hits give low values 0.998 | S. cerevisiae deletion strains, locus YNL233W, strain BNI4, hits give low values 1.06 | S. cerevisiae deletion strains, locus YNL248C, strain rpa49, hits give low values 0.997 | S. cerevisiae deletion strains, locus YNL250W, strain rad50, hits give low values 0.984 | S. cerevisiae deletion strains, locus YNL271C, strain bni1, hits give low values 0.962 | S. cerevisiae deletion strains, locus YNL298W, strain CLA4, hits give low values 0.977 | S. cerevisiae deletion strains, locus YNL307C, strain MCK1, hits give low values 1.01 | S. cerevisiae deletion strains, locus YNL322C, strain KRE1 (second series), hits give low values 0.985 | S. cerevisiae deletion strains, locus YNL322C, strain KRE1, hits give low values 1.01 | S. cerevisiae deletion strains, locus YNR049C, strain mso1, hits give low values 0.989 | S. cerevisiae deletion strains, locus YNR052C, strain pop2, hits give low values 0.996 | S. cerevisiae deletion strains, locus YOL006C, strain TOP1, hits give low values 1.11 | S. cerevisiae deletion strains, locus YOL012C, strain htz1 1.66 | S. cerevisiae deletion strains, locus YOL147C, strain pex11, hits give low values 0.99 | S. cerevisiae deletion strains, locus YOR001W, strain rrp6, hits give low values 1.04 | S. cerevisiae deletion strains, locus YOR061W, strain CKA2, hits give low values 1.02 | S. cerevisiae deletion strains, locus YOR069W, strain VPS5, hits give low values 1.02 | S. cerevisiae deletion strains, locus YOR070C, strain gyp1, hits give low values 0.998 | S. cerevisiae deletion strains, locus YOR080W, strain dia2, hits give low values 0.974 | S. cerevisiae deletion strains, locus YOR083W, strain WHI5 (second series), hits give low values 1.03 | S. cerevisiae deletion strains, locus YOR083W, strain WHI5, hits give low values 0.945 | S. cerevisiae deletion strains, locus YOR106W, strain vam3, hits give low values 0.991 | S. cerevisiae deletion strains, locus YOR136W, strain idh2, hits give low values 1.02 | S. cerevisiae deletion strains, locus YOR144C, strain elg1, hits give low values 0.979 | S. cerevisiae deletion strains, locus YOR184W, strain ser1, hits give low values 0.998 | S. cerevisiae deletion strains, locus YOR231W, strain MKK1, hits give low values 1.03 | S. cerevisiae deletion strains, locus YOR265W, strain rbl2, hits give low values 0.989 | S. cerevisiae deletion strains, locus YOR270C, strain vph1, hits give low values 0.984 | S. cerevisiae deletion strains, locus YOR290C, strain snf2, hits give low values 0.987 | S. cerevisiae deletion strains, locus YOR316C, strain cot1, hits give low values 0.993 | S. cerevisiae deletion strains, locus YPL051W, strain arl3, hits give low values 1.02 | S. cerevisiae deletion strains, locus YPL055C, strain LGE1, hits give low values 1.11 | S. cerevisiae deletion strains, locus YPL078C, strain atp4, hits give low values 1.05 | S. cerevisiae deletion strains, locus YPL106C, strain sse1, hits give low values 1.06 | S. cerevisiae deletion strains, locus YPL240C, strain hsp82, hits give low values 0.994 | S. cerevisiae deletion strains, locus YPL256C, strain CLN2, hits give low values 1 | S. cerevisiae deletion strains, locus YPR119W, strain clb2, hits give low values 0.988 | S. cerevisiae deletion strains, locus YPR141C, strain kar3, hits give low values 0.978 | S. cerevisiae deletion strains, locus YPR163C, strain tif3, hits give low values 0.996 | S. cerevisiae deletion strains, locus YPR167C, strain met16, hits give low values 0.983 | S. cerevisiae deletion strains, strain wtn01, hits give low values 0.997 | S. cerevisiae strains, strain wild type, hits give low values 1.02
